# Peg3 prom inh: reduces Peg3 promoter-driven luciferase expression in HeLa; inhibition, % at 20 µM; AID 588405; HeLa PEG-Prom luciferase reporter, luminescence, overnight; 360,000 tested, 1.7% active;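 active = inhibition of at least 50% at 20 µM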
# CF NFkB block: inhibitors of cystic fibrosis induced NF-kB. KKLEB NF-kB-GFP reporter, PAF-induced, GFP fluorescence overnight. 360,000 tested, 0.86% active. AID 588850. inhibition, % at 5 µM;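 active = at least 50% inhibition at 5 µM, scaled per plate between neutral and stimulator controls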;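 also: PAF is a Pseudomonas aeruginosa culture filtrate used as stimulus; plate controls were PAF-stimulated DMSO wells for no effect and unstimulated DMSO wells for full effect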
# MITF TRPM1 inh: inhibitors of MITF-driven TRPM1 promoter in melanoma cells. SK-MEL-5 TRPM1 promoter luciferase, 24 h. inhibition, % at 12.5 µM. 330,000 tested, 0.83% active;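 active = mean inhibition across replicates of 60% or more, whatever share of single replicates reaches that level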
# KKLEB cytotox: CF airway cell cytotoxicity counter-screen. 360,000 tested, 0.36% active. KKLEB CF airway cells viability, ATPlite luminescence, overnight; stronger effect = lower value; cells stimulated with P. aeruginosa culture filtrate. AID 602141. activity change (cytotoxicity), % at 5 µM;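 active = corrected activity change at or below -50% at 5 µM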
# HIF-2a block: HIF-2a inhibition | 360,000 tested, 0.72% active | 786-0 RCC cells HIF-2a reporter, luciferase luminescence, overnight | inhibition, % at 18.8 µM | AID 624352;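 active = inhibition of the luminescence signal of 40% or more relative to plate controls, in a single-dose primary screen at 18.75 µM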
# Shn3 inh set2: reduces Shn3 3'UTR luciferase signal in osteoblasts. Clone20 osteoblast Shn3 3'UTR firefly luciferase, 24 h. inhibition, % at 12.5 µM. 360,000 tested, 0.52% active. AID 588674;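 active = mean inhibition of at least 75% with every replicate also reaching 75%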;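 also: 0% = median of neutral control wells and 100% = pilot-screen positive control compound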
# * = called active by the depositor; . = not tested or not shown. Only some compounds are listed: those with a hit (about 2.8% of all), similar ones and a draw of the others.
SMILES,Peg3 prom inh,CF NFkB block,MITF TRPM1 inh,KKLEB cytotox,HIF-2a block,Shn3 inh set2
CCN1CCN(c2ccc(NC(=O)c3ccccc3F)cc2Cl)CC1,-210,-4,-46,-10,-213,-69
C=C(CN(C)C)C(=O)c1cc(C)ccc1C,100*,30,106*,0,90*,95*
CCOc1cc(N2CCOCC2)c(OCC)cc1NC(=O)c1c(-c2ccccc2Cl)noc1C,9,-9,8,15,17,13
CC(C)C[C@H]1CNC(=S)N1C[C@H]1CCCN1C[C@H](CC(C)C)N1C[C@H](Cc2ccc(O)cc2)N(CCc2ccccc2)C1=S,69*,45,.,-19,-37,-3
c1ccc(-c2cc3ccccc3[nH]2)cc1,-251,12,-92,-94*,-269,-61
CCOC(=O)C1CCN(C(=O)C2(NC(=O)NC3CCCCC3)CCCCC2)CC1,64*,5,1,4,13,-23
CCN1CCN(c2ccc(NC(=O)CCc3c(C)nc4c(-c5ccccc5)c(C)nn4c3C)cc2)CC1,70*,-6,16,-27,23,2
COc1ccc(NC(=O)CN2C(=O)CSC(C)C2=O)cc1 (configuration not stated),55*,4,1,4,16,18
CCOc1ccc(C(=O)Nc2cccc(C(=O)O)c2)cc1Cl,20,-1,50,9,63*,-13
C/C(=N/NS(=O)(=O)c1ccc(CC(C)C)cc1)c1ccncc1,33,11,19,2,0,87*
Cc1ccc(S(=O)(=O)Nc2ccc(O)c3cccnc23)cc1,78*,59*,22,5,84*,27
COc1ccc(/C=C/C(=O)NC(=S)Nc2ccc(S(=O)(=O)N=C(N)N)cc2)cc1OC,17,-10,-3,-2,11,-18
C=CCN=c1scc(C)n1/N=C/c1ccc(O)c(O)c1,-116,-2,-52,8,-206,92*
OC(c1ccc(F)c(F)c1)c1nc(-c2ccc3c(c2)OCO3)cs1 (configuration not stated),-57,-11,.,22,-86,-20
CN(C)S(=O)(=O)c1ccc(Cl)c(C(=O)Nc2nc3ccccc3[nH]2)c1,-8,-4,0,6,-40,1
O=C1Nc2ccc(Br)cc2C12NNc1ccccc1O2 (configuration not stated),67*,-83,16,7,-26,-17
CC/C(=N/Nc1ccccc1)c1cnnc(-c2ccccc2)n1,18,42,15,-51*,6,3
COc1cc([N+](=O)[O-])ccc1NC(=O)Oc1ccc(NC(C)=O)cc1,5,-6,-3,15,10,2
Cc1cc(C)cc(NC(=O)CSc2cc(C(=O)c3nccn3C)c3ccccc3n2)c1,41,-7,23,2,17,32
CC1CCc2sc(C(=O)NN=C3CCCC3)cc2C1 (configuration not stated),-61,-38,.,13,-28,-34
O=C1N(c2ccccc2C(F)(F)F)OC1(Cc1ccccc1)c1ccccc1 (configuration not stated),58*,42,14,10,-9,-12
CC(=O)Nc1ccc2nc(NC(=O)c3ccco3)sc2c1,-208,-2,-20,3,-173,-45
CCCCn1c(NC(=O)c2ccccc2Cl)c(C#N)c2nc3ccccc3nc21,53*,32,3,-40,7,-4
CC(C)(C)C1CCc2c(sc3nc(SCC(=O)O)nc(N)c23)C1 (configuration not stated),-83,-5,-2,7,55*,27
Cc1cccc(C)c1-n1nnnc1C1(C)CCC(=O)N1Cc1cccnc1 (configuration not stated),.,.,.,.,4,.
CCOC(=O)Nc1ccc2c(c1)N(C(=O)N1CCN(C)CC1)c1ccccc1S2,14,-18,14,-11,4,-11
Cc1ccc(/C(O)=C/C(=O)C(=O)NNC(=O)C(O)(c2ccccc2)c2ccccc2)cc1,12,17,15,-9,4,-1

# High-throughput results as filed in PubChem.
